Assay results: ChEMBL document CHEMBL3988442, “University of Dundee, Small-Polar-MMV Screening Library” (2021)
For some assays here: Entries with a potency or affinity are not part of this list.

What was measured:
Set-up in all cases: scale not given: direction of the effect not stated beside the values
[1] = target: Protein translocase subunit SecA (Escherichia coli (strain K12)) (UniProt P10408); test: Assay to Identify E. coli SecA ATPase Inhibitors; type: functional; details: 30 µM
[2] = target: T1, Ubiquitin-activating enzyme e1, putative (Leishmania donovani (strain BPK282A1)) (UniProt E9BSI1); test: Leishmania donovani Ubiquitin Activating Enzyme (LdE1); type: functional; details: 30 µM
T1 sequence (whole entry): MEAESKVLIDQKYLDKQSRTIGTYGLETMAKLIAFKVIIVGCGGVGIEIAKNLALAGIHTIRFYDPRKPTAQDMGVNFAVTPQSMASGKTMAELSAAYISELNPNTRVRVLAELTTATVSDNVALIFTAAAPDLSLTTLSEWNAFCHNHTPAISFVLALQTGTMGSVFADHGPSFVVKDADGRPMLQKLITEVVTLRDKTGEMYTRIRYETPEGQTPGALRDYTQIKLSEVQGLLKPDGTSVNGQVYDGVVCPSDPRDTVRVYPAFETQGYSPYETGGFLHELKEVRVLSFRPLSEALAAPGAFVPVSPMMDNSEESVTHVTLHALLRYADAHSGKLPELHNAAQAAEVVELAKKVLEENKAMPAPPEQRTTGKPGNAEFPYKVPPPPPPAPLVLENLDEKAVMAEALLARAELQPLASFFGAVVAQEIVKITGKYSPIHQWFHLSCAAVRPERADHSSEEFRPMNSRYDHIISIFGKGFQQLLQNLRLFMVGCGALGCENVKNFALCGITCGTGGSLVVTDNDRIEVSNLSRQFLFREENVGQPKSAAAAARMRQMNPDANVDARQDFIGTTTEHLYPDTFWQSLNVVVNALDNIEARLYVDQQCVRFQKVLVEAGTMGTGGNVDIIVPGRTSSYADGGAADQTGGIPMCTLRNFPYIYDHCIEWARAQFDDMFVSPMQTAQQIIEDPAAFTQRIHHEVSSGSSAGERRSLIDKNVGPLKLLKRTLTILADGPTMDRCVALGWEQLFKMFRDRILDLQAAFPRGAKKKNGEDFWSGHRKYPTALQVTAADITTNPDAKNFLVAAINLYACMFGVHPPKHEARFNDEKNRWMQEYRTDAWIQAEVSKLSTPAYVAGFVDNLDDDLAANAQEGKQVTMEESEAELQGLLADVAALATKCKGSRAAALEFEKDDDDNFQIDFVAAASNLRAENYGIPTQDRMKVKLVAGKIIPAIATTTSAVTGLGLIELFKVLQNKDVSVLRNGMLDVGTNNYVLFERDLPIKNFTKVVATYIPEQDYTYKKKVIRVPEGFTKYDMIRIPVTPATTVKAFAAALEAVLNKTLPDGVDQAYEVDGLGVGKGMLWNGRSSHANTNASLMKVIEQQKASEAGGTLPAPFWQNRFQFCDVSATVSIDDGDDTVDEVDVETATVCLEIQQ

[3] = target: AMP-activated protein kinase, AMPK (Homo sapiens) (UniProt P54646+O43741+P54619+Q9UGJ0+Q9Y478+Q13131+Q9UGI9); test: AMP-dependent Kinase enzyme assay. An in vitro enzyme assay that detects ADP turnover that is directly proportional to AMPK activity. This uses naive AMPK that is activated during the assay with MK-8722; type: functional; details: 30 µM
[4] = target: Sialic acid-binding Ig-like lectin 9 (Homo sapiens) (UniProt Q9Y336); test: Hs-Siglec9 ALPHAscreen SOP 20170721; details: 10 µM
Sequence of Sialic acid-binding Ig-like lectin 9 (Homo sapiens) (Q9Y336 whole entry): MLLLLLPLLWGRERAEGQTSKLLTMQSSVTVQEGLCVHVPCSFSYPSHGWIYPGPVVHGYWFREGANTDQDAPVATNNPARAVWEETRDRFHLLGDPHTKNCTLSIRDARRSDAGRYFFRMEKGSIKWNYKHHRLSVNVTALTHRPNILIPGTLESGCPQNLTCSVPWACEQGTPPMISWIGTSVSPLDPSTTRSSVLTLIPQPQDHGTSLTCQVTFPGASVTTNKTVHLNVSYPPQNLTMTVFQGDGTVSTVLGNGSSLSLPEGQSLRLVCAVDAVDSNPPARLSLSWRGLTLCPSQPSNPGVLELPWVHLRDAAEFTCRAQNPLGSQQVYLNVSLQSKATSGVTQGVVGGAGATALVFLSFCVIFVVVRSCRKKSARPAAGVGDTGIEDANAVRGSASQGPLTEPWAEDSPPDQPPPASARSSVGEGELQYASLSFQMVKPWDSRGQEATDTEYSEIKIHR

[5] = tested on: Trypanosoma cruzi; test: Trypanosoma cruzi phosphomannomutase and mannose-1-phosphate guanylyltransferase assay; type: functional; details: 10 µM
[6] = target: T2, Arginase-2, mitochondrial (Homo sapiens) (UniProt P78540); test: in vitro enzyme assay to detect the production of urea directly proportional to the activity of Arginase II; type: functional; details: 33.3 µM; further: in the data most compounds retested in dose-response had high values
T2 sequence (whole entry): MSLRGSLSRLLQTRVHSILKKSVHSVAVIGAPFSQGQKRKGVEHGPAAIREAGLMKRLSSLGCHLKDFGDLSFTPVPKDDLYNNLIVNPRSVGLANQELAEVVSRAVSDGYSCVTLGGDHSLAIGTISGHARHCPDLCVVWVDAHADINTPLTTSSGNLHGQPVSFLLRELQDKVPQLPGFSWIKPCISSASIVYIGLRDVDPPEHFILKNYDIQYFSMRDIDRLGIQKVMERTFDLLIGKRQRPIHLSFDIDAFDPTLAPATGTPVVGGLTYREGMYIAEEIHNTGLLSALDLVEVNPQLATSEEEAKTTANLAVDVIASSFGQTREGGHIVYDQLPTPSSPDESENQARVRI

[7] = target: T3, Proteasome subunit beta (Trypanosoma cruzi) (UniProt O96673); test: Trypanosoma cruzi proteasome chymotrypsin-like activity (TcProtChymo) assay.; further: in the data most compounds retested in dose-response had high values; type: functional; details: 9.37 µM
T3 sequence (whole entry): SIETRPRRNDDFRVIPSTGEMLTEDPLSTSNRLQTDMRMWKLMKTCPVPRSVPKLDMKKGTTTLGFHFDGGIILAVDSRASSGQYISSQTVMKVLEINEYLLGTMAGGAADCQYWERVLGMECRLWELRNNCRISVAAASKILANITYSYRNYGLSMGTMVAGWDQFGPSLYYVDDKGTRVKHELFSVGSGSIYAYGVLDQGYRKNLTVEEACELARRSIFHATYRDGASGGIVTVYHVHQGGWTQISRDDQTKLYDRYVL

[8] = organism: Homo sapiens; test: To identify inhibition of the IFN signalling (Jak-Stat) pathway via expression of an eGFP reporter gene under the control of an IFN-stimulated response element (ISRE) containing MxA promoter.; type: functional; details: 30 µM
[9] = target: T4, Tyrosyl-tRNA synthetase, putative (Trypanosoma cruzi (strain CL Brener)) (UniProt Q4DSP6); test: Trypanosoma cruzi tyrosyl tRNA synthetase (TcYRS) _High Tyrosine SOP; type: functional; details: 30 µM; further: in the data most compounds retested in dose-response had high values
T4 sequence (whole entry): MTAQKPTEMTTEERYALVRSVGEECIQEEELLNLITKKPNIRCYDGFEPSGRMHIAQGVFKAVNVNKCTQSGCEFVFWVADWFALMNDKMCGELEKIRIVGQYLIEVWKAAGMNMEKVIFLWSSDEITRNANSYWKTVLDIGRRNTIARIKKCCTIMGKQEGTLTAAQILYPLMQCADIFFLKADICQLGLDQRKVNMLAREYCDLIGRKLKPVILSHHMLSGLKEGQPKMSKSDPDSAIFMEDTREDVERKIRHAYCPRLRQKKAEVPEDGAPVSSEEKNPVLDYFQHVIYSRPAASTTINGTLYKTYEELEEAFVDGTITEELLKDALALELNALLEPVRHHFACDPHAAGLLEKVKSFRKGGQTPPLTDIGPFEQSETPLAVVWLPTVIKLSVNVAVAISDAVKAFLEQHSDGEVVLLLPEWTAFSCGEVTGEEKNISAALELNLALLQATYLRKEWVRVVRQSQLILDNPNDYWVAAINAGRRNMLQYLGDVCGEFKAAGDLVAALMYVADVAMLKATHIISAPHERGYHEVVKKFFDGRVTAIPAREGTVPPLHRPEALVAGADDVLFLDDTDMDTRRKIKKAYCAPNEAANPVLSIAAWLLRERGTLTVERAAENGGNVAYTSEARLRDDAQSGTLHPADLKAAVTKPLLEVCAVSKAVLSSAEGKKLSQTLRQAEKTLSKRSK

[10] = target: T4, Tyrosyl-tRNA synthetase, putative (Trypanosoma cruzi (strain CL Brener)); test: Trypanosoma cruzi tyrosyl tRNA synthetase (TcYRS) SOP; type: functional; details: 30 µM
[11] = target: Chromo domain-containing protein 1 (Saccharomyces cerevisiae (strain ATCC 204508 / S288c) (Baker's yeast)) (UniProt P32657); test: ScCHD-1 Enzyme Inhibition Assay; type: functional; details: 30 µM; further: in the data most compounds retested in dose-response had high values
Sequence of Chromo domain-containing protein 1 (Saccharomyces cerevisiae (strain ATCC 204508 / S288c) (Baker's yeast)) (P32657 whole entry, the tested form may be a part): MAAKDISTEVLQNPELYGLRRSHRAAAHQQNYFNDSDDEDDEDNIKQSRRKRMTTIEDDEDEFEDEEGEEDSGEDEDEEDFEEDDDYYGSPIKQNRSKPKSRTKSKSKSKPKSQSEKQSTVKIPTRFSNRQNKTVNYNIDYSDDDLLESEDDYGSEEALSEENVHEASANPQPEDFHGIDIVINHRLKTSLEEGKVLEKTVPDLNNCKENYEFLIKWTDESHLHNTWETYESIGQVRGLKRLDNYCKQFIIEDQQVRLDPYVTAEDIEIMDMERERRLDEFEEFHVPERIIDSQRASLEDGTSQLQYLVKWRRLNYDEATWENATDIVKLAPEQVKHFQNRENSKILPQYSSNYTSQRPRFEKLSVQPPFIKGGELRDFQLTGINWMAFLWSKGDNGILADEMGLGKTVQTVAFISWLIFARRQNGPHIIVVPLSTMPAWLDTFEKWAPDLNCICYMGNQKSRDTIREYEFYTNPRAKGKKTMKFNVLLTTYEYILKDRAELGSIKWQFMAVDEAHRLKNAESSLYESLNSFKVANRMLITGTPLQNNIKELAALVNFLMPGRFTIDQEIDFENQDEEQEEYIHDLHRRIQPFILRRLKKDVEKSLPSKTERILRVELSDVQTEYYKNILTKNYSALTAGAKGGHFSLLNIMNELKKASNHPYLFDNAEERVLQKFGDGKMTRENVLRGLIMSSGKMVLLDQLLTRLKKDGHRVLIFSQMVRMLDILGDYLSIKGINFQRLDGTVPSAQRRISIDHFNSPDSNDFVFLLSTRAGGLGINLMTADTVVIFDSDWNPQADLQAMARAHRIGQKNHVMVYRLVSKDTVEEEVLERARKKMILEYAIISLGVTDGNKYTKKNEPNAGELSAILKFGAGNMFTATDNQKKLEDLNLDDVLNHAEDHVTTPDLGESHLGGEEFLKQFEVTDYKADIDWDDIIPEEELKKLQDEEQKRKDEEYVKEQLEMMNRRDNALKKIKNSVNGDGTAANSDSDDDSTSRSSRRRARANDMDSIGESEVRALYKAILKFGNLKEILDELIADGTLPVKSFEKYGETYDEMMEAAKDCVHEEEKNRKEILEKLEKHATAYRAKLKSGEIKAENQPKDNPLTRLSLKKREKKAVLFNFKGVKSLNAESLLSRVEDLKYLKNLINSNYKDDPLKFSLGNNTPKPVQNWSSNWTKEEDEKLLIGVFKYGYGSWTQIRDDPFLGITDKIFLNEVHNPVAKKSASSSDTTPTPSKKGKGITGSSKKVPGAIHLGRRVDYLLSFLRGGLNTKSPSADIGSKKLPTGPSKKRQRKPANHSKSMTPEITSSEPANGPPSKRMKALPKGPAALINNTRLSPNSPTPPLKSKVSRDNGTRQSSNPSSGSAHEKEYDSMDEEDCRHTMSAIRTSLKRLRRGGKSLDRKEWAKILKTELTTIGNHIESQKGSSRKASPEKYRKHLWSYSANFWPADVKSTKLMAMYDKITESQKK

Sequence of Protein translocase subunit SecA (Escherichia coli (strain K12)) (P10408 whole entry): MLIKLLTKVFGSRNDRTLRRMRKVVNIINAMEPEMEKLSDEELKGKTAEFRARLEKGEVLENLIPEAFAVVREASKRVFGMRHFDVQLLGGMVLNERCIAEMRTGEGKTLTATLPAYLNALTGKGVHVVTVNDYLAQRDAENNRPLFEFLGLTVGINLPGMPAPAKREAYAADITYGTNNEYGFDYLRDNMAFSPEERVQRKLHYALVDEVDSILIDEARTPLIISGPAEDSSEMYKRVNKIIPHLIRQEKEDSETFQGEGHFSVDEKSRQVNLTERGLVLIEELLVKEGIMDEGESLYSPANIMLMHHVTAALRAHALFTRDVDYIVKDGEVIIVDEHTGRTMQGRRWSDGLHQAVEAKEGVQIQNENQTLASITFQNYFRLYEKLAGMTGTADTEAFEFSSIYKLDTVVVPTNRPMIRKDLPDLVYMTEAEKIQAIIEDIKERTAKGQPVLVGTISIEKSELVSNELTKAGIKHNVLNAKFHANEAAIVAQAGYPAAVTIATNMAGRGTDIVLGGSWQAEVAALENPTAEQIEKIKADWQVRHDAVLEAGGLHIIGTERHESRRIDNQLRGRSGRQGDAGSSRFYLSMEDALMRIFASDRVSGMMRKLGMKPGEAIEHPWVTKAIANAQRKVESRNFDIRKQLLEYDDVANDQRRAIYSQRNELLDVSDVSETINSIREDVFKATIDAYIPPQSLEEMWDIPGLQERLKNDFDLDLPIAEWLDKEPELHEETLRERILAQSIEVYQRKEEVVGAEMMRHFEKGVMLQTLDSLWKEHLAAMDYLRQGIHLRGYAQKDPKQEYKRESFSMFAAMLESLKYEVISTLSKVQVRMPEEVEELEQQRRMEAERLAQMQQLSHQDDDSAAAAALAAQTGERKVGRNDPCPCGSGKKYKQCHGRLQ

SMILES	Percent Effect [1]	Percent Effect [2]	Percent Effect [3]	Percent Effect [4]	Percent Effect [5]	Percent Effect [6]	Percent Effect [7]	Percent Effect [8]	Percent Effect [9]	Percent Effect [10]	Percent Effect [11]
Cc1nccn1CC1CCCN1CCCc1nc(-c2cccs2)no1 (configuration not stated)	-0.0404%	21.6%	-8.26%	-4.35%	-2.92%	-11.6%	13.3%	36.5%	3.45%	13.6%	2.34%
Cc1cc(-c2cnc(N3CCN(C)CC3)nc2-c2ccc(C)s2)on1	-2.21%	-1.35%	10.6%	0.731%	-4.15%	2.09%	2.81%	-1.59%	1.07%	6.49%	-16.5%
CCc1nc(C2CCCN2CC(=O)Nc2nncs2)no1 (configuration not stated)	-3.67%	5.2%	-3.54%	12.8%	3.37%	-3.2%	2.53%	12.1%	10.7%	21.9%	-9.06%
O=C(c1ccc[nH]1)N1CCn2cc(CN3CCCC3)nc2C1	-5.65%	0%	7.25%	-0.683%	-3.35%	-0.699%	9.07%	8.62%	1.06%	3.85%	-0.931%
CCN1CC(C(=O)N2CCC(Oc3ccccc3Cl)CC2)CC1=O (configuration not stated)	-1.39%	2.74%	6.94%	-1.45%	-11.5%	-4.39%	16.7%	42.2%	3.12%	-30.9%	-5.81%
Cc1ccc(C#N)c(N2CCC(c3nccn3Cc3cscn3)CC2)n1	-1.6%	10.7%	-4.04%	15.7%	5.75%	9.38%	13.2%	3.33%	4.92%	16.1%	-7.28%
Cc1nn(C)c(C)c1C1COCCN1c1ncnc2sccc12 (configuration not stated)	-2.31%	-2.67%	-0.892%	-4.05%	-0.487%	-2.08%	10.1%	31.3%	1.64%	3.7%	-1.49%
OC(CN1CCOCC1)c1ccc(OC(F)(F)F)cc1 (configuration not stated)	-5.02%	2.7%	35.5%	-1.38%	0.283%	0.401%	4.32%	1.68%	6.4%	13.6%	-7.59%
CC1CN(CC(=O)Nc2nncs2)CCN1c1nccs1 (configuration not stated)	1.26%	8.11%	-4.77%	-8.19%	-5.29%	0.924%	16.5%	25.9%	4.95%	18.3%	-4.83%
COc1ccc(NC(=O)C(c2cccc(F)c2)N2CCOCC2)cc1 (configuration not stated)	-1.48%	0%	4.04%	2.98%	-5.75%	3.55%	13.5%	0.224%	6.38%	10.4%	-3.15%
O=C(NS(=O)(=O)c1ccccc1Cl)c1cccc2c1OCCO2	-5.38%	5.48%	-3.79%	16.7%	3.53%	8.64%	10.7%	7.24%	-10.8%	-10%	96.7%
Cc1ncccc1CNCC1CCN(CC(O)c2ccccc2)CC1 (configuration not stated)	-5.43%	13.9%	-5.86%	1.69%	-0.308%	-1.07%	15.3%	3.05%	6.25%	17.7%	-29.1%
Cc1ccoc1C(=O)N1CCO[C@H]2[C@H](OCC3CCOCC3)CC[C@@H]21	-3.5%	5.33%	-1.93%	2.92%	5.02%	-48.9%	-0.513%	-9.79%	2.08%	-5%	-3.9%
COc1ccc(CS(=O)(=O)CC(=O)NCC2CC2)cc1F	-1.25%	10.5%	6.04%	-2.71%	1.66%	5.92%	15.6%	8.09%	6.38%	18.2%	-4.08%
Cc1cc(C)n(CC2CCCN2C(=O)c2ccc3c(c2)OCO3)n1 (configuration not stated)	-1.47%	6.33%	1.3%	-3.57%	2.15%	-1.5%	8.75%	1.15%	2.08%	2.53%	0.284%
CCN(CC)CC1CN(CCc2ccccc2)Cc2nccn2C1 (configuration not stated)	-3.63%	-2.74%	1.1%	4.51%	3.77%	-1.6%	1.28%	2.5%	7.29%	8.64%	-0.569%
NC(=O)C1CCN(Cc2cccc(NC(=O)c3ccsc3)c2)CC1	-6.14%	2.67%	-1.03%	5.05%	3.99%	-2.08%	7.85%	17%	7.1%	13.6%	-5.67%
CCn1cnnc1CNC(=O)NC(C)c1cccs1 (configuration not stated)	-1.87%	23.4%	-0.473%	11.3%	1.5%	-5.69%	3.38%	10.1%	4.85%	21.9%	-8.5%
COCc1cccc(CNCc2c(C)nn(C)c2N(C)C)c1	-6.8%	18.9%	-21.5%	9.53%	7.64%	-4.01%	12.4%	4.56%	7.39%	23.5%	-13.6%
Cc1nn(C)c(Cl)c1C1CCCN1CCc1ccccn1 (configuration not stated)	3.64%	-3.8%	12.3%	1.51%	-1.74%	7.53%	5.83%	4.77%	-1.04%	2.53%	-11.7%
Cc1nc(CN2CC3(CCN(c4ncc(F)cn4)C3)CC2=O)cs1 (configuration not stated)	-1.99%	0%	8.52%	6.6%	-0.69%	1.94%	0.348%	7.34%	3.17%	8.97%	-4.69%
CC(C)NC(=O)c1nnn(-c2cccc(C(F)(F)F)c2)c1C1CC1	-3.01%	15.3%	-3.96%	15.4%	5.73%	15.4%	22.8%	11.4%	4.21%	12.8%	77.3%
